Laboratory results taken from PubChem BioAssay (NCATS).
Results filed as inconclusive are left out. Activity calls are given as the source filed them. The call rests on the fitted dose curve; in most records, active means well fitted inhibition curve with a large enough effect; inconclusive means small, poorly fitted or top-dose-only effect; inactive means flat fitted curve, though single readings scatter.

Key:
Experiment in all cases: Cytotoxic Profiling of Annotated Libraries Using Quantitative High-Throughput Screening (AID 1296008); further: nearly all actives have a fitted effect of over 60% in size
Conditions in all cases: Five cell lines viability, CellTiter-Glo ATP luminescence, 48-72 h; max response: stronger effect = lower value
CRL-7250 = normal cell line; tested on: CRL-7250
Summary of the method: (§1)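 Cells exposed to compounds for 48 or 72 hr at 37 degrees Celsius. Viability read as ATP-coupled luminescence with CellTiter-Glo after 10 min at room temperature.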

HEK293 = tested on: HEK293
Summary of the method: as §1

HaCat = tested on: HaCat
Summary of the method: as §1

KB-3-1 = tested on: KB-3-1
Summary of the method: as §1

NIH3T3 = tested on: NIH3T3
Summary of the method: as §1

Measured: max response
On the % scale 0 is the no-effect control and ±100 the full control effect.

C=C1C(OC(C)=O)CCC2(C)CCC(C(C)(C)O)CC12 (stereo not given)
inactive: CRL-7250 -5.46% | HEK293 -1.52% | HaCat -5.19% | KB-3-1 1.41% | NIH3T3

CC(=O)OC(C)(C)/C=C/C(=O)[C@](C)(O)C1[C@H](O)C[C@@]2(C)[C@@H]3CC=C4[C@@H](C[C@H](O[C@@H]5O[C@H](CO)[C@@H](O)[C@H](O)[C@H]5O)C(=O)C4(C)C)[C@]3(C)C(=O)C[C@]12C (stereo not given in full)
inactive: CRL-7250 | HEK293 -17.8% | HaCat | KB-3-1 1.94% | NIH3T3

C=C(CCO[C@@H]1O[C@H](CO)[C@@H](O)[C@H](O)[C@H]1O)C(=O)O
inactive: CRL-7250 -12.8% | HEK293 -3.91% | HaCat | KB-3-1 | NIH3T3 -0.513%

Cc1ccc(-n2nc(C(C)(C)C)cc2NC(=O)Nc2cc(COc3cccnc3)[nH]n2)cc1
inactive: CRL-7250 -4.33% | HEK293 -3.79% | HaCat | KB-3-1 | NIH3T3

CC(C)(O)C1CC=C(C(=O)OC[C@H]2O[C@@H](OC(=O)C3=CCC(C(C)(C)O)CC3)[C@H](O)[C@@H](O)[C@@H]2O)CC1 (stereo not given in full)
inactive: CRL-7250 3.51% | HEK293 1.77% | HaCat | KB-3-1 9.42% | NIH3T3

N[C@@H](CC(=O)Nc1ccc(Oc2cc(F)c(F)cc2Br)cc1)C(=O)O
inactive: CRL-7250 -23% | HEK293 -28.9% | HaCat | KB-3-1 -3.53% | NIH3T3 0.0129%

CC1(C)COC(=O)[C@@H]1O[C@@H]1O[C@H](CO)[C@@H](O)[C@H](O)[C@H]1O
inactive: CRL-7250 4.71% | HEK293 0.945% | HaCat | KB-3-1 | NIH3T3 0.729%

CC(=O)O[C@@H]1[C@H](OC(C)=O)C[C@@]2(C)C(CC[C@@H](C)[C@]23Cc2c(O)cc4c(c2O3)CN([C@@H](CCC(=O)O)C(=O)O)C4=O)C1(C)C (stereo not given in full)
inactive: CRL-7250 -2.81% | HEK293 -1.84% | HaCat -30.9% | KB-3-1 5.86% | NIH3T3

COc1ccc(N2CCN(CCCNC(=O)Cn3c(=O)c4cccn4c4c(C)ccnc43)CC2)cc1
inactive: CRL-7250 -6.16% | HEK293 -13.3% | HaCat | KB-3-1 6.93% | NIH3T3

CC/C=C\CC1C(CC(=O)O)CCC1OC1OC(CO)C(O)C(O)C1O (stereo not given)
inactive: CRL-7250 | HEK293 0.263% | HaCat | KB-3-1 8.15% | NIH3T3

C/C=C/C=C/C(O)=C1/C(=O)[C@]2(C)C(=O)[C@@](C)(O)[C@H]1[C@H]([C@@]1(C)OC(=O)C(C)=C1O)[C@H]2C(=O)CC/C=C/C
inactive: CRL-7250 | HEK293 -3.93% | HaCat | KB-3-1 | NIH3T3

CC1(C)Oc2ncnc(N)c2N=C1c1ccc(C2CCC(CC(=O)O)CC2)cc1 (stereo not given)
inactive: CRL-7250 3.48% | HEK293 0.549% | HaCat | KB-3-1 | NIH3T3 0.325%

CC(=O)OC[C@@]12C(=O)C[C@@H](C)[C@]3(C[C@@H](c4ccoc4)OC3=O)[C@H]1CC[C@H](OC(C)=O)[C@]21CO1
inactive: CRL-7250 -3.74% | HEK293 -0.582% | HaCat | KB-3-1 | NIH3T3 -0.126%

COC(=O)C(Cc1ccccc1)NC(=O)c1ccccc1 (stereo not given)
inactive: CRL-7250 -7.59% | HEK293 -8.19% | HaCat | KB-3-1 6.61% | NIH3T3 -1.1%

C[C@@H]1[C@H](O)[C@@H]2OC(=O)C3=C2[C@H](CCC3)[C@@]12C[C@@H](c1ccoc1)OC2=O
inactive: CRL-7250 4.91% | HEK293 -1.21% | HaCat -22.1% | KB-3-1 | NIH3T3

CC(C)=CCC[C@@](C)(O)[C@H]1CC[C@]2(C)[C@@H]1[C@H](O)CC1[C@@]3(C)CC[C@H](O[C@@H]4O[C@H](CO)[C@@H](O)[C@H](O)[C@H]4O[C@@H]4O[C@H](CO)[C@@H](O)[C@H](O)[C@H]4O)C(C)(C)[C@@H]3CC[C@]12C (stereo not given in full)
inactive: CRL-7250 4.67% | HEK293 1.62% | HaCat | KB-3-1 | NIH3T3

C[C@H]1CC[C@@]2(OC1)O[C@H]1CC3C4CC[C@H]5C[C@@H](O[C@@H]6O[C@H](CO)[C@H](O[C@@H]7O[C@H](CO)[C@@H](O)[C@H](O[C@@H]8OC[C@@H](O)[C@H](O)[C@H]8O)[C@H]7O[C@@H]7O[C@H](CO)[C@@H](O)[C@H](O)[C@H]7O)[C@H](O)[C@H]6O)[C@H](O)C[C@]5(C)C4=CC(=O)[C@]3(C)[C@H]1[C@@H]2C (stereo not given in full)
inactive: CRL-7250 -0.886% | HEK293 3.61% | HaCat | KB-3-1 | NIH3T3

Cc1ccc(-c2c(-c3nn(C)c4ncnc(N5CC[C@H](N6CCCCC6)C5)c34)cnn2C)cc1
inactive: CRL-7250 -0.469% | HEK293 -5.54% | HaCat | KB-3-1 -0.872% | NIH3T3

CC(C)CC(=O)O[C@@H]1O[C@H](CO)[C@@H](O[C@H]2O[C@H](C)[C@@H](N[C@H]3C=C(CO)[C@@H](O[C@H]4O[C@H](CO)[C@@H](O[C@H]5O[C@H](CO)[C@@H](O[C@H]6O[C@H](CO)[C@@H](O)[C@H](O)[C@H]6O)[C@H](O)[C@H]5O)[C@H](O)[C@H]4O)[C@H](O)[C@H]3O)[C@H](O)[C@H]2O)[C@H](O)[C@H]1O
inactive: CRL-7250 1.09% | HEK293 -7.41% | HaCat | KB-3-1 | NIH3T3 -2.08%

CC1OC(OC2C(OC3C(O[C@H]4CC[C@@]5(C)C(CC[C@]6(C)C5CC=C5C7CC(C)(C)CC(O)[C@]7(C)CC[C@]56C)C4(C)C)OC(C(=O)O)C(O)C3O)OCC(O)C2O)C(O)C(O)C1O (stereo not given in full)
inactive: CRL-7250 | HEK293 4.82% | HaCat -11.3% | KB-3-1 9.21% | NIH3T3

CC(C)c1ccc2c(c1)CCC1[C@](C)(C(=O)O)CCC[C@]21C (stereo not given in full)
inactive: CRL-7250 | HEK293 2.37% | HaCat | KB-3-1 -0.955% | NIH3T3

C=C1CCC2C(C)(C)CC(O)CC2(C)C1CCC(C)CC(=O)O (stereo not given)
inactive: CRL-7250 -5.49% | HEK293 1.49% | HaCat | KB-3-1 -5.43% | NIH3T3 -0.43%

COc1cccc(OC)c1-c1nc(C(=O)N[C@@H](CC(C)C)C(=O)O)cn1-c1ccnc2cc(Cl)ccc12
inactive: CRL-7250 | HEK293 -12.4% | HaCat 3.78% | KB-3-1 | NIH3T3

CC(=O)/C=C/C1C(C)CC(O[C@@H]2O[C@H](CO)[C@@H](O)[C@H](O)[C@H]2O)CC1(C)C (stereo not given in full)
inactive: CRL-7250 | HEK293 3.69% | HaCat | KB-3-1 | NIH3T3

C=C1CC23CC(=O)C4C(CO)(CO)CCCC4(C)C2CCC1C3 (stereo not given)
inactive: CRL-7250 | HEK293 2.8% | HaCat | KB-3-1 | NIH3T3 -8.41%

Cc1ccc(C)c(NC(=O)CNS(=O)(=O)c2ccc3[nH]c(=O)oc3c2)c1
inactive: CRL-7250 | HEK293 -17.1% | HaCat -0.793% | KB-3-1 8.68% | NIH3T3

CCC1=C(C)C(=O)C(C)CC12C(=O)CCC2C(=O)O (stereo not given)
inactive: CRL-7250 -4.23% | HEK293 -5.13% | HaCat | KB-3-1 0.468% | NIH3T3

COc1ccc2c(c1)N1C(=O)C[C@@]34C=CC[N@+]5([O-])CC[C@H]2[C@H](CC3)[C@@]145
inactive: CRL-7250 0.465% | HEK293 | HaCat 0.691% | KB-3-1 | NIH3T3 -2.66%

C=C1CC[C@@H]2[C@](C)(CO)[C@H](O[C@@H]3O[C@H](CO)[C@@H](O)[C@H](O)[C@H]3O)CC[C@@]2(C)[C@@H]1C/C=C1/C(=O)OC[C@H]1O
inactive: CRL-7250 -3.97% | HEK293 -5.74% | HaCat | KB-3-1 -0.713% | NIH3T3 -0.313%

C[C@]12CCC[C@](C)(C(=O)O)C1[C@@H](O)[C@@H](O)C13CC(CCC12)C(CO)(O[C@@H]1O[C@H](CO)[C@@H](O)[C@H](O)[C@H]1O)C3 (stereo not given in full)
inactive: CRL-7250 4.72% | HEK293 -8.27% | HaCat | KB-3-1 8.89% | NIH3T3

C=C[C@H]1[C@H](O[C@@H]2O[C@H](CO)[C@@H](O)[C@H](O)[C@H]2O)OC=C2C(=O)N3Cc4c([nH]c5ccccc5c4=O)[C@@H]3C[C@H]21
inactive: CRL-7250 | HEK293 | HaCat -8.84% | KB-3-1 | NIH3T3 -10.2%

C=C1C2CCC3CC2(CC(O)C2(O)C1CC(OC1OC(CO)C(O)C(O)C1O)C2(C)C)CC3(C)O (stereo not given)
inactive: CRL-7250 -0.056% | HEK293 4.37% | HaCat -5.66% | KB-3-1 -0.357% | NIH3T3

COC(=O)C1(C)CCCC2(C)c3ccc(C(C)C)cc3C(O)C(O)C12 (stereo not given)
inactive: CRL-7250 -3.44% | HEK293 -25.7% | HaCat | KB-3-1 | NIH3T3

CCC12CCCN3CCc4c(n(c5ccccc45)C(O)C1)C32 (stereo not given)
inactive: CRL-7250 -2.83% | HEK293 -7.92% | HaCat | KB-3-1 | NIH3T3 -1.2%

COc1cc(/C=C/CO[C@@H]2O[C@H](CO)[C@@H](O)[C@H](O)[C@H]2O)cc(OC)c1O[C@@H]1O[C@H](CO)[C@@H](O)[C@H](O)[C@H]1O
inactive: CRL-7250 -7.94% | HEK293 -7.31% | HaCat | KB-3-1 | NIH3T3

COc1cccc(OC)c1-c1ccc(C[C@H](NC(=O)c2c(Cl)cccc2Cl)C(=O)O)cc1
inactive: CRL-7250 1.89% | HEK293 -9.99% | HaCat | KB-3-1 | NIH3T3

CC1(C)CC[C@]2(C(=O)O)CC[C@]3(C)C(=CCC4[C@@]5(C)C[C@@H](O)[C@H](O)[C@@](C)(CO)C5CC[C@]43C)C2C1 (stereo not given in full)
inactive: CRL-7250 | HEK293 2.88% | HaCat | KB-3-1 -4.17% | NIH3T3 -3.06%

CC(NC(=O)[C@H](Cc1ccccc1)NC(=O)OCc1ccccc1)C(=O)CF (stereo not given in full)
inactive: CRL-7250 | HEK293 -1.18% | HaCat | KB-3-1 | NIH3T3 2.43%
